# According to PubChem BioAssay AID488969 (Vanderbilt High Throughput Screening Facility, 2010):
# Whole data set: some 110,000 compounds, median “z-score” near -0.1, cut for the highest 2% near 2. This is one part of a sample in which the highest values are shown more often than they occur. Activity calls are given as the source filed them.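 Rule for the calls: active = z-score in the third read window above 3 or below -3; inactive = the rest.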
# Target: Metabotropic glutamate receptor 8 (Rattus norvegicus) (UniProt P70579)
# Assay: mGluR8 Gi/Go-coupled signaling modulation – cell-based, rat, thallium flux, HTS, primary screen (AID 488969)
# Conditions: HEK293 rat mGluR8, GIRK (G protein-gated inwardly rectifying potassium channel) thallium flux, FluoZin2; at 10 µM; stronger effect = higher value
# Sequence of Metabotropic glutamate receptor 8 (Rattus norvegicus) (P70579 whole entry, looked up): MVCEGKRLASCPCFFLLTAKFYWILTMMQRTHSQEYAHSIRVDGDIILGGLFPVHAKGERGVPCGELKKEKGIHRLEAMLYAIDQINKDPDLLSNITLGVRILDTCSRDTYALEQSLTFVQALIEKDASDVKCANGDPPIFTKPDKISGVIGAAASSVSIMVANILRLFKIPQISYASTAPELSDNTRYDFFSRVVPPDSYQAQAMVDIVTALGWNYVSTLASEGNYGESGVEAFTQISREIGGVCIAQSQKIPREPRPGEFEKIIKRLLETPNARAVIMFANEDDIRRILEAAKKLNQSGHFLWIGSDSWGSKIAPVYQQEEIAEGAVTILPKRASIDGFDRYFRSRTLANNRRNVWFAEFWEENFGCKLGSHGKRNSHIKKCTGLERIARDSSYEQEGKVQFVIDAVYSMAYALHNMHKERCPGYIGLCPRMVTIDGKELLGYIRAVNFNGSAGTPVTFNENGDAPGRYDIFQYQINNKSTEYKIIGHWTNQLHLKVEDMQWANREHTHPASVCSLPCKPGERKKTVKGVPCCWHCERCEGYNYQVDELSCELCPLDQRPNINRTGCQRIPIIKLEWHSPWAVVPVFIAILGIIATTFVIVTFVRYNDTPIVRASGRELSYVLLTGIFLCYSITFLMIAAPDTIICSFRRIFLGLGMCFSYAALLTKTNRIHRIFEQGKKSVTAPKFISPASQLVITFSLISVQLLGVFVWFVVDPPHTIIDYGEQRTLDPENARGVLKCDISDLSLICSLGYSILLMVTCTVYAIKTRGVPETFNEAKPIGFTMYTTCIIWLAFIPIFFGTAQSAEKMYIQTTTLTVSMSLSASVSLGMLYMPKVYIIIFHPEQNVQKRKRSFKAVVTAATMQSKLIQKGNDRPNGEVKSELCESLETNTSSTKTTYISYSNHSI
row,SMILES,z-score
1,CCc1ccc(N2C(=O)NC(=O)C(Cc3ccc(OC)cc3OC)C2=O)cc1 (stereo unspecified),-0.562
2,Cn1cc(C(=O)Cc2ccccc2)c2ccccc21,0.166
3,CN(C)P1(N(C)C)=Nc2c(c(N)nn2C)C(c2ccccc2)=N1,1.2
4,c1cc2c(cc1CCNC1CCCCCC1)OCO2,0.232
5,COCCn1c(-c2ccccc2)cc(C(=O)O)c1C,2.06
6,CCN1C(=O)C(=Cc2cc(C)n(C3CC3)c2C)C(=O)N(CC)C1=S,-0.0808
7,CCOC(=O)N(C)c1ccc(C(O)(C(=O)OCC)C(F)(F)F)cc1 (stereo unspecified),-0.0433
8,O=C(CN1C(=O)CN=C(c2ccccc2)c2ccccc21)NCc1ccco1,-0.206
9,CCCCc1nc(N2CCNCC2)c(C#N)c2c1CSC(C)(C)C2,2.01
10,c1cc2c(cc1CCNC1C3CC4CC(C3)CC1C4)OCO2 (stereo unspecified),2.3
11,CCCCn1c(O)c(C(CC)=NCc2cc(OC)cc(OC)c2)c(=O)[nH]c1=O,-0.703
12,CC(C)CN(CC(C)C)c1ccc(C=C2C(=O)NC(=S)NC2=O)cc1[N+](=O)[O-],2.35
13,CN1/C(=C\C=Nc2ccccc2)C(C)(C)c2ccccc21,-0.319
14,O=C(COc1ccc(Cl)cc1)N1CCN(C/C=C/c2ccccc2)CC1,-0.0408
15,CC(C(N)=O)N1CC(c2ccc(Cl)cc2)CC1=O (stereo unspecified),-0.161
16,CC(C)N1C(=O)/C(=C/C=C/c2ccco2)C(=O)N(Cc2ccco2)C1=O,6.08 (active)
17,CN1CCN(Cc2ccc(Br)s2)CC1,0.759
18,O=C(c1cc(S(=O)(=O)N2CCCCC2)ccc1F)N1CCC2(CC1)OCCO2,-0.0595
19,O=C(c1cc([N+](=O)[O-])ccc1N1CCNCC1)N1CCOCC1,-0.253
20,OCC12CO[C@@H]3c4ccccc4[C@H](OC1)N32 (stereo partly specified),-0.0926
21,CCNC(=O)C1OC(n2cnc3c(N)ncnc32)C(O)C1O (stereo unspecified),2
22,O=C(c1cc2ccccc2oc1=O)N1CCC2(CC1)OCCO2,0.602
23,CCN1CCN(c2ncnc3ccc(Br)cc23)CC1,0.327
24,CCCC(=O)Nc1cc(C(=O)N2CCC3(CC2)OCCO3)ccc1S(=O)(=O)c1ccc(C)cc1,-0.0584

row,SMILES,z-score
1,O=C(COc1ccccc1)c1cn(Cc2ccccc2)c2ccccc12,-0.418
2,CCN(CC)c1ccc(CN2CC=C(c3ccc(F)cc3)CC2)cc1,0.0485
3,COc1cccc(-n2c(O)c(C=NCc3ccc4c(c3)OCO4)c(=O)[nH]c2=O)c1,-0.566
4,CC(=O)N1CC(=O)Nc2ccc(Cl)cc2C1c1ccc(F)cc1 (stereo unspecified),-0.284
5,CC(=NCC1CCCO1)c1c(O)n(-c2ccc(C)cc2)c(=O)[nH]c1=O (stereo unspecified),2.68
6,N=Cc1c(O)n(-c2cccc(Cl)c2)c(=O)[nH]c1=O,0.745
7,O=C(C1CC(c2ccc(Cl)c(Cl)c2)=NO1)N1CCC2(CC1)OCCO2 (stereo unspecified),0.509
8,CCS(=O)(=O)NCc1nnc2n1-c1ccc(Cl)cc1C(c1ccccc1)=NC2,-0.148
9,O=C(O)C1(c2ccc(Cl)cc2)CCC1,-0.279
10,O=C(NC(=C(Cl)Cl)P(=O)(c1ccccc1)c1ccccc1)c1ccccc1,-0.29
11,CN1C(=O)NC(=O)C2(Cc3ccccc3N3CCOCC32)C1=O (stereo unspecified),-0.307
12,N#Cc1ccc(N2CCNCC2)c(F)c1,0.268
13,c1ccc(C2NCc3ccccc3-n3cccc32)cc1 (stereo unspecified),-0.239
14,CN1CCN(Cc2nnc3n2-c2ccc(Cl)cc2C(c2ccccc2)=NC3)CC1,-0.238
15,CCC(C)c1ccc(N2C(=O)NC(=O)/C(=C/c3cccn3CCOc3ccc(C)cc3)C2=O)cc1 (stereo unspecified),0.272
16,OC12Oc3ccccc3C=C1N1CCC2CC1 (stereo unspecified),2.17
17,O=c1c(C=NCc2cccs2)c(O)n(C2CCCCC2)c(=O)n1C1CCCCC1,-0.421
18,OC(c1ccccc1)(c1ccccc1)c1ccncc1,-0.0666
19,CCOC(=O)C1CCN(/C=C2/C(=O)NC(=O)N(c3ccc(OCC)cc3)C2=O)CC1,0.14
20,CCOC(=O)c1sc(/N=C/c2c(O)n(-c3cccc(C)c3)c(=O)[nH]c2=O)c(C#N)c1C,-0.627
21,O=C(Cc1ccccc1)N1CCN(C/C=C/c2ccccc2)CC1,3.68 (active)
22,Cc1ccc(N2C(=O)NC(=O)/C(=C\c3ccsc3)C2=O)cc1C,-0.165
23,CCCCCCN=C(C)c1c(O)n(CCCC)c(=O)[nH]c1=O,-2.32
24,CCCCn1c(O)c(C(C)=NCCCn2ccnc2)c(=O)[nH]c1=O,2.03

row,SMILES,z-score
1,O=C(COc1ccc(Cl)cc1)NC1CN2CCC1CC2 (stereo unspecified),-0.215
2,CCCCn1c(C)c(C(=O)OCC)c2c(CN3CCOCC3)c(O)ccc21,4.12 (active)
3,O=C(Nc1ccc(Cl)cc1)O/N=C(\c1ccccc1)c1ccccn1,-0.375
4,Cn1c(O)c(C=NCCN2CCNCC2)c(=O)n(C)c1=O,-0.337
5,c1ccc2c(CNC3CCCCCC3)c[nH]c2c1,-0.0434
6,O=c1c(C=NCCN2CCNCC2)c(O)n(C2CCCCC2)c(=O)n1C1CCCCC1,2.42
7,N#Cc1c(Cl)nc(Cl)c2c1CCN(Cc1ccccc1)C2,-0.608
8,CC(C)CC(=O)NC(Oc1ccc(Cl)cc1)C(Cl)(Cl)Cl (stereo unspecified),-0.379
9,CCCCCSc1cc(OC)c(CCN)cc1OC,1.67
10,S=C1CN=C(c2ccccc2)c2cc(Cl)ccc2N1,4.29 (active)
11,CC(=NCCC(c1ccccc1)c1ccccc1)c1c(O)n(C)c(=O)n(C)c1=O,-0.488
12,O=c1c2ccccc2nc(CSc2ncnc3nc[nH]c23)n1-c1ccc(Cl)c(Cl)c1,-0.202
13,CN1CCC(N(C)c2nc(-c3ccc([N+](=O)[O-])cc3)nc3ccccc23)CC1,0.562
14,O=C1C2CCCN2C(c2cccc(Cl)c2)N1c1ccccn1 (stereo unspecified),-0.498
15,O=C(C1CCN(S(=O)(=O)c2ccccc2)CC1)N1CCC2(CC1)OCCO2,0.255
16,Cc1cc(C)c(-n2c(O)c(/C=N/N3CCCCC3c3cccnc3)c(=O)[nH]c2=O)c(C)c1 (stereo unspecified),-0.531
17,Clc1ccc2c(c1)C(c1ccccc1Cl)=NCc1nncn1-2,1.46
18,COC(=NC1CCCCC1)C(O)c1c[nH]c2ccccc12 (stereo unspecified),-0.119
19,O=c1[nH]c(=O)n(Cc2ccccc2)c(O)c1C=Nc1ccc(CN2CCOCC2)cc1,-0.0494
20,CNCC(O)c1cccc(OC(=O)c2ccccc2C)c1 (stereo unspecified),2.34
21,O=C(C1CCCN(c2nnc(-n3cccc3)s2)C1)N1CCC2(CC1)OCCO2 (stereo unspecified),0.546
22,CCCCn1c(C)c(C(=O)O)c2cc(OC)ccc21,-0.364
23,C/C(=N\Nc1ccccc1)c1c(O)n(C)c(=O)n(C)c1=O,3.74 (active)
24,COc1cc(C2NCc3ccccc3-n3cccc32)ccc1O (stereo unspecified),1.55

row,SMILES,z-score
1,CN(C)CCN=Cc1c(O)n(Cc2ccco2)c(=O)[nH]c1=O,0.184
2,CN(C)CCOC(=O)c1cn(Cc2ccccc2)c2ccccc12,2.01
3,Cc1nn(Cc2ccccc2)c(Cl)c1C(=O)OC(C)C(=O)Nc1ccc(F)cc1Cl (stereo unspecified),0.0724
4,Oc1ccc(C2NCc3ccccc3-n3cccc32)cc1Cl (stereo unspecified),1.68
5,COc1ccc(CC2C(=O)NC(=O)N(c3ccccc3)C2=O)c(OC)c1 (stereo unspecified),0.821
6,O=C1C2CCCN2C(c2ccc(Cl)c(Cl)c2)N1c1ccccn1 (stereo unspecified),-0.0899
7,CNC(=O)OCCc1nccn1C,3.02 (active)
8,CC(C)N(CC(O)c1cccc([N+](=O)[O-])c1)C(C)C (stereo unspecified),-0.309
9,CNCC1(c2ccccc2)CCCC1,0.566
10,COc1ccc(CC2C(=O)NC(=O)NC2=O)c(OC)c1,13.6 (active)
11,NC12CN3CN(CN(C3)C1)C2 (tested in a mixture with another compound),-0.55
12,CCCCn1c(O)c(C(CC)=Nc2ccc(OC)cc2OC)c(=O)[nH]c1=O,-1.4
13,O=C(Nc1ccc(Cl)cc1)Nc1nccs1,8.34 (active)
14,COC(=O)c1ccccc1-n1c(C)nc2ccccc2c1=O,-0.159
15,Cc1ccc(C)c(C2(O)CC(C)N(C)CC2C)c1 (stereo unspecified),0.0958
16,Cn1cccc1/C=C1/C(=O)NC(=O)N(Cc2ccccc2)C1=O,-0.709
17,CC(Cc1ccccc1Sc1ccc(O)cc1)N(C)C (stereo unspecified),1.64
18,CCCCN1C(=O)/C(=C/C=C/c2ccco2)C(=O)NC1=S,0.136
19,O=C(Cn1c(=S)[nH]c2ccccc2c1=O)N1CCC2(CC1)OCCO2,0.264
20,O=C(c1cc2nc(-c3ccccc3)cc(-c3ccccc3)n2n1)N1CCC2(CC1)OCCO2,-0.525
21,COc1ccccc1C1=NCc2nnc(C)n2-c2ccc(Cl)cc21,0.478
22,CCOC(C(=O)OCCC[N+](C)(CC)CC)(c1ccccc1)c1ccccc1,0.315
23,N#Cc1cc(F)c(N2CCNCC2)cc1Cl,2.17
24,c1ccc(CCNCc2ccccc2)cc1,-0.78

row,SMILES,z-score
1,Cn1cccc1CNCCc1ccc(F)cc1,-0.24
2,Cc1ccc2nc(N3CCC(C(=O)N4CCC5(CC4)OCCO5)CC3)sc2c1,4.28 (active)
3,CCC(=O)OC1(c2cccc(C)c2)CC(C)N(C)CC1C (stereo unspecified),0.852
4,COc1cc2[nH]c(=O)n(-c3cccc(Cl)c3)c(=O)c2cc1OC,-0.0317
5,Cc1cc(C(=O)N2CCC3(CC2)OCCO3)cs1,0.652
6,CC(C)NC(C)C(=O)C12CC3CC(CC(C3)C1)C2 (stereo unspecified),0.115
7,CC(C)c1cccc(C(C)C)c1OCCn1ccnc1,2.23
8,CC(=O)OC1C2CCC1C(N1CCCC1)CC2 (stereo unspecified),-0.278
9,CCC(COC(=O)NC)NC(=O)Oc1cccc(C)c1 (stereo unspecified),-0.336
10,O=C(COc1ccccc1)N1CCN(C/C=C/c2ccccc2)CC1,0.702
11,CC(C)OC12Oc3ccccc3C=C1N1CCC2CC1 (stereo unspecified),1.77
12,CC(=NCC1CCCO1)c1c(O)n(-c2ccc(Cl)cc2)c(=O)[nH]c1=O (stereo unspecified),-1.18
13,CCC(=NCc1ccc(F)cc1)c1c(O)n(C)c(=O)n(C)c1=O,-0.274
14,CCC(CC)C1C(C#N)=C(N)Oc2c1c(=O)oc1ccccc21 (stereo unspecified),-0.103
15,CCOP(=O)(OCC)C(C)(C)NC(=O)C(Cl)(Cl)Cl,0.176
16,CCOC(=O)C1=C(N)OC(C)=C(C(=O)OCCOC)C12C(=O)Nc1ccccc12 (stereo unspecified),0.399
17,Cc1cccc(N2C(=O)NC(=O)/C(=C\c3cc(C)n(-c4sc5c(c4C#N)CCCC5)c3C)C2=O)c1C,0.0132
18,Cn1c(O)c(C=NCc2ccco2)c(=O)n(C)c1=O,-0.19
19,Cc1noc(C)c1C(=O)N1CCC2(CC1)OCCO2,-0.294
20,Cc1ccccc1C1=NCC(=S)Nc2ccc(Cl)cc21,4.39 (active)
